The values that follow come from ChEMBL document CHEMBL1157539, “Thousands of chemical starting points for antimalarial lead identification” (Nature, 2010).

A word on the Inhibition: it is how much of the control response was suppressed. A low value points to a weak effect.

The test system of the first test is Plasmodium falciparum. Kind of test: GSK_TCMDC: Inhibition of Plasmodium falciparum Dd2 in whole red blood cells, using parasite LDH activity as an index of growth. Test compounds present at 2uM. It counts as functional.
`COC(=O)c1cccc(CNCc2ccc(-c3cccc(-c4nc5ccccc5[nH]4)c3)cc2)c1.O=C(O)C(F)(F)F`: the Inhibition was 46%.
Same read-out and setting: under `CC(C)(C)c1ccc(C(=O)NC2CCC(CCN3CCc4ccc(S(C)(=O)=O)cc4CC3)CC2)cc1C(F)(F)F` (stereo not drawn) stands 11%; under `C=CCn1c(Sc2ccc(C#N)c([N+](=O)[O-])c2)nnc1-c1ccc(Cl)cc1`, 85%.
In turn, `Cc1ccc(C(=O)Nc2ccc(F)c(F)c2F)cc1S(=O)(=O)N1CCCCC1` gave an Inhibition of 69%.
The same measure, in the same setting: under `O=C(Nc1cc(Cl)ccc1O)c1cc(-c2ccccc2O)no1` stands 79%.

In a further test the test system is HepG2. The experiment in a line: GSK_TCMDC: Percent inhibition of human HepG2 cell line. Test compounds present at 10uM. It counts as functional.
Turning to `CC(C)c1ccc(NC(=O)N[C@H]2CCN(CCCCCNC(=O)/C=C/c3ccc(Cl)c(Cl)c3)C2)cc1`, the Inhibition came out at 56%.
`Cl.O=C(Nc1ccc(C(=O)OCC2CCCN3CCCCC23)cc1)c1ccc([N+](=O)[O-])cc1` (stereo not drawn) displayed an Inhibition of 5%.
Take `Cc1ccc2c(N/N=C/c3ccccc3[N+](=O)[O-])cc(C)nc2c1`: the Inhibition came out at 13%.
On the same count and under the same terms, under `O=C(Nc1cccc(CN2CCCN(Cc3cccnc3)CC2)c1)c1cc2ccccc2s1.O=C(O)C(F)(F)F` stands 15%.
Compound `CCOc1cc(Cc2cnc(N)nc2N)cc(OCC)c1O` showed an Inhibition of 6%.
The same measure, in the same setting: under `O=C(O)C(F)(F)F.O=[N+]([O-])c1cccc(CNCC2CCN(Cc3ccc(-c4ccccc4)cc3)CC2)c1` stands 28%; under `CCCNCc1c(O)ccc2c(CNCCC)c(O)ccc12.Cl`, 24%; under `CC(=O)N(C)c1ccc(C(=O)Nc2cccc(-c3cccc(-c4nc5cccc(C)c5[nH]4)c3)c2)cc1`, 11%.
Compound `Cc1cc(C(=O)CSc2nc3ccccc3n2-c2ccccc2)c(C)n1C1CCS(=O)(=O)C1` (stereo not drawn) displayed an Inhibition of 0%.
Turning to `CN1CCC[C@@H](Oc2cc3c(cc2Br)CCN3C(=O)Nc2ccc(-c3ccncc3)c(Cl)c2)C1`, the Inhibition was 26%.
For `COC(=O)c1cc2cccc(NC[C@@H](C)NC[C@H](O)c3cccc(Cl)c3)c2[nH]1`, the Inhibition is given as 0%.
The same measure, in the same setting: under `COc1ccccc1/C=C/C(=O)NCCC1CCN(CCCCCNC(=O)/C=C/c2ccc(Cl)c(Cl)c2)CC1` stands 34%; under `CCn1nc(C(=O)NC2CCOc3ccccc32)c2ccccc2c1=O` (stereo not drawn), 13%.
Still for that read-out and setting: in the case of `CC(C)[C@@H](NC(=O)NC1CCC(CCN2C3CCC2CC(OC(=O)C(CO)c2ccccc2)C3)CC1)C(O)(c1ccccc1)c1ccccc1` (stereo partly drawn) it was 19%; in that of `O=C(NCCCCCN1CCC(c2c[nH]c3ccccc23)C1)Nc1ccc(Cl)c(Cl)c1` (stereo not drawn), 28%.
Still for that read-out and setting: under `O=C(CNC(=O)c1ccc(O)cc1)Nc1cccc(-c2cccc(-c3nc4cc(C(F)(F)F)ccc4[nH]3)c2)c1` stands 63%; under `CCCCN(Cc1cnccc1-c1ccc(Br)cc1)c1ccc(C(O)(C(F)(F)F)C(F)(F)F)cc1.O=C(O)C(F)(F)F`, 10%.
`Cc1c(CN2CCC(N3CCC(C(=O)NC4CC4)CC3)CC2)[nH]c2c(Cl)cccc12`: the Inhibition is reported as 22%.
The same measure, in the same setting: under `CC(C)c1ccc(CN2CCCCC(NC(=O)c3cc(-c4ccccc4F)cs3)C2)cc1.O=C(O)C(F)(F)F` (stereo not drawn) stands 18%; under `COc1ccc2[nH]cc(C3CCN(CCCCCNC(=O)c4ccc(-c5ccccc5)cc4)CC3)c2c1`, 50%; under `CCOC(=O)c1ccc(NC(=O)Nc2ccc(-c3cccc(-c4nc5cc(F)ccc5[nH]4)c3)cc2)cc1`, 98%.
As to `CN(C)CCn1c(=N)n(CC(O)c2ccc(Cl)c(Cl)c2)c2ccccc21.Cl` (stereo not drawn), the Inhibition is reported as 20%.
Still for that read-out and setting: under `Cc1cc(C)c2cc(CNCCCNc3nc4ccccc4[nH]3)[nH]c2c1` stands 32%.
`N#Cc1cc(C(=O)c2cc(Br)ccc2O)cn(C2CCCCC2)c1=O` returned an Inhibition of 3%.
Still for that read-out and setting: under `O=C(/C=C/c1ccc(Cl)cc1)NCCCCCN1CCC(C(=O)Nc2ccc(Cl)cc2)CC1` stands 27%.
With `CC(=O)c1ccc(NC(=O)NNC(=O)c2ccc(CCN3CCC(c4nc(COCC(F)(F)F)c(-c5ccc(F)cc5)o4)CC3)cc2)cc1`, the Inhibition is 17%.
On the same count and under the same terms, under `Cc1cc(N2CCCC2)nc(Nc2ccc(NC(=O)C(C)C)cc2)n1` stands 40%; under `Nc1c2c(nc3ccc(Oc4ccc(Br)cc4Br)cc13)CCCC2`, 33%.
Same read-out and setting: in the case of `Cc1cc(C)c(S(=O)(=O)N2CCCCC(c3cccc(C(F)(F)F)c3)=N2)c(C)c1` it was 0%; in that of `COC[C@H]1CCCN1Cc1ccc(-c2ccc(-c3nc4ccccc4[nH]3)s2)cc1`, 18%; in that of `Br.CCCCCCCCc1c(C)nc(C)c(Br)c1O`, 0%.
`N=C(N)c1ccc(NCc2cccc(C(=O)O)c2)cc1.O=C(O)C(F)(F)F` yielded an Inhibition of 7%.
The same measure, in the same setting: under `CN(CCCCCN1CCC(NC(=O)Nc2ccc(Oc3ccccc3)cc2)C1)C(=O)/C=C/c1ccc(Cl)c(Cl)c1` (stereo not drawn) stands 50%.
